# Screening data deposited in PubChem BioAssay by National Center for Advancing Translational Sciences (NCATS).
# a7 integrin act = integrin-mediated muscular dystrophy alleviation activation; alpha7betagal myoblasts, beta-gal FDG fluorescence, 48 h; AID 624291; actives 0.064% (n = 350,000); Potency, µM (titrated, usually from 38.3 µM), hits mostly activators; note: nearly all actives have a fitted effect of over 60% in size
#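 alpha7betagal+/- myoblasts (passage 13, 250/well) treated 48 h at 37C with compounds at 1:260 dilution of DMSO stock. Lysed, then beta-galactosidase activity read as FDG fluorescence (ex 480/em 540) after 30 min, with pre-read for autofluorescence.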
# B2AR arrestin = agonists driving beta-arrestin recruitment to human beta2-adrenergic receptor. P07550. Potency, µM (titrated, usually from 46.1 µM), hits mostly activators. beta-arrestin recruitment to beta2AR, cell-based reporter. actives 0.02% (n = 330,000); note: nearly all actives have a fitted effect of over 65% in size
# DRD3 agonist = activates the human D3 dopamine receptor | AID 652048 | D3R DiscoveRx beta-arrestin cells, luminescence, 90 min | max activation, % | actives 0.58% (n = 410,000) | P35462; in the data active = max activation above about 30%
#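 Agonist mode: compounds and dopamine controls were applied to plated cells for 90 min at 37 degrees C after an overnight attachment at 1500 cells/well. Luminescent read-out followed 30 - 60 minutes at room temperature with DiscoveRx detection reagent.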
# DRD3 antagonist = D3 dopamine receptor (human) antagonism; P35462; actives 2.5% (n = 360,000); max response, negative = inhibition, %; AID 652054; D3R cells, DiscoveRx beta-arrestin luminescence, antagonist mode; stronger effect = lower value; in the data active = max response below about -50%; inconclusive = no clear call, values can overlap the other calls
#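 Cells expressing the human receptor were seeded at 1500 cells/well, incubated overnight at 37 degrees C in 5% CO2, then exposed to library compounds with dopamine controls for 90 minutes at 37 degrees C before luminescent detection.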
# mIDH1 inhibitor = inhibitors of human mutant IDH1 R132H; IDH1-R132H enzyme, NADPH consumption, diaphorase/resazurin fluorescence; actives 0.093% (n = 390,000); O75874; Potency, µM (series often up to 76.6 µM), most hits filed as inhibitors; note: nearly all actives have a fitted effect of over 65% in size
# Target sequence (O75874 whole entry R132H, stated change not applied): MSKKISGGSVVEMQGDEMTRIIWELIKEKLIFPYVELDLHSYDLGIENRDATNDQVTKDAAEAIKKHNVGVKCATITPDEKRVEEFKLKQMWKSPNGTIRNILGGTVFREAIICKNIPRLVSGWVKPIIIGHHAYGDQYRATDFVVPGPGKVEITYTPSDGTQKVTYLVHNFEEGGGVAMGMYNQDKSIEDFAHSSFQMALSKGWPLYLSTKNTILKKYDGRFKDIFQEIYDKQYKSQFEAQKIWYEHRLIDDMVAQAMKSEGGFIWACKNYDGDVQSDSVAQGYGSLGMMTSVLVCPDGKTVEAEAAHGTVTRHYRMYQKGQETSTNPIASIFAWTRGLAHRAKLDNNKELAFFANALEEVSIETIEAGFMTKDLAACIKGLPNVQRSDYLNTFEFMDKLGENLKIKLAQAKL
#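 IDH1-R132H (0.5 ug/mL dispensed) in pH 7.5 Tris buffer was preincubated 30 min with compound, then given a substrate mix of 0.016 mM NADPH and 2 mM alpha-KG for 80 min at room temperature; remaining NADPH was read by diaphorase/resazurin fluorescence.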
# A number is an active result; 0 = inactive; ? = inconclusive; - = no result given. The list is not random: actives were taken first. Their share in the collection is about 2.9%. Unless noted, calls come from the whole dose curve; as a rule, active = well fitted curve in the direction sought with a large enough effect; inconclusive = small, poorly fitted or top-dose-only effect, or another doubt; inactive = no such curve, though single readings can be large; an effect the other way counts as inactive or inconclusive.
SMILES,a7 integrin act,B2AR arrestin,DRD3 agonist,DRD3 antagonist,mIDH1 inhibitor
O=c1c2c3c(sc2nc2n1CCC2)CCCCC3,0,0,0,0,0
Cn1c(NCc2cccnc2)nc2cc(-c3ccc(C(=O)N4CCOCC4)cc3)sc2c1=O,-,-,0,-78,-
CC1CCCCN1CCCNC(=O)c1ccc(Br)cc1 (configuration not stated),0,0,0,-65.0,0
Cc1ccc2cccc(N=Cc3c(C)[nH]n(-c4ccccc4)c3=O)c2n1,0,0,0,-99,0
CC1CCN(c2cc3c(cc2F)c(=O)c(S(=O)(=O)c2cccc(Cl)c2)cn3Cc2ccccc2)CC1,-,-,0,-,0
COc1ccc(-n2cc(CNCCc3cscn3)c(-c3ccccc3Cl)n2)cc1,0,0,0,-101,0
NNc1nc2c(-c3cccc(C(F)(F)F)c3)nnn2c2ccccc12,0,0,31.6,0,0
COc1cccc(NC(=O)Nc2ccc(Br)cn2)c1,0,0,49,0,0
O=C(c1ccco1)N1CCN(Cc2cccc(F)c2)CC1,0,0,36,0,0
CCN(CC)CCNC(=O)c1ccc(Cn2c(=O)c3cccn3c3cccnc32)cc1,-,-,0,-,-
COc1cccc(CN2CCN(C(=O)c3ccco3)CC2)c1,0,0,37,0,0
Cc1ccc(S(=O)(=O)C2(C(=O)Nc3ccc(Br)cc3)CC2)cc1,0,0,0,0,0
Cc1onc(-c2c(Cl)cccc2Cl)c1/C(N)=N/OC(=O)C(C)(C)C,0,0,36,0,0
CC(C)(C)C1CCC(OCC(O)CN2CCN(c3ccccn3)CC2)CC1 (configuration not stated),0,0,65,0,0
Cc1ccc(Cl)cc1N1CCN(C(=O)c2cnc(N3CCOCC3)c3ccccc23)CC1,-,-,0,-,0
CCN(c1ccccc1)S(=O)(=O)c1cccc(C(=O)NCC(c2ccco2)N2CCCC2)c1 (configuration not stated),0,0,0,-58,0
CCc1ccc(S(=O)(=O)/N=C2\C=C(Nc3ccc(C(=O)O)cc3)C(=O)c3ccccc32)cc1,0,0,0,-68,0
O=C(OCC1(COC(=O)c2cccnc2)CCCC(COC(=O)c2cccnc2)(COC(=O)c2cccnc2)C1O)c1cccnc1,-,-,0,-,-
COc1ccccc1N1CCN(C2CCN(S(=O)(=O)c3ccc4ccccc4c3)CC2)CC1,0,0,0,-54,0
Oc1c(C(c2ccccc2Cl)N2CCCC2)ccc2cccnc12 (configuration not stated),0,0,0,-52.9,0
CN(C)CCNc1ncnc2c1cnn2-c1cccc(Cl)c1,-,-,0,-,0
C[C@H](CCC(=O)O)[C@H]1CC[C@H]2[C@@H]3CC[C@@H]4C[C@H](O)CC[C@]4(C)[C@H]3C[C@H](O)[C@]12C,0,-,0,0,0
COc1ccc(CN2CCN(c3ccccc3OC)CC2)cc1OC,0,0,0,-77,0
COc1cc(C(=O)NC(c2ccc(Cl)cc2)c2cc(Cl)c3cccnc3c2O)cc(OC)c1OC (configuration not stated),-,-,0,-,0
CC1CCCN(CCSc2ccc(Cl)cc2)C1 (configuration not stated),0,0,0,?,0
SMILES,a7 integrin act,B2AR arrestin,DRD3 agonist,DRD3 antagonist,mIDH1 inhibitor
Cc1ccc(NCc2ccccc2O)cc1,0,0,0,0,0
O=C(CS(=O)Cc1ccco1)NC/C=C\COc1cc(CN2CCCCC2)ccn1 (configuration not stated),-,-,0,-,-
Cc1cc(N2CCN(c3cccc(C)c3C)CC2)n2cnnc2n1,-,-,0,-,0
COc1ccccc1N1CCN(Cc2ccsc2)CC1,0,0,0,-92,0
CCCn1cc(S(=O)(=O)c2cccc(Cl)c2)c(=O)c2cc(F)c(N3CCN(CC)CC3)cc21,-,-,63,-,0
CC(=O)OCCCNc1cc(Sc2ccc(Cl)cc2)c2nonc2c1[N+](=O)[O-],0,0,0,-118,0
CC(COc1ccccc1)NC(C)C(O)c1ccc(O)cc1 (configuration not stated),-,0,0,-87,0
Cc1ccc(/C=C/c2onc(C)c2S(=O)(=O)N2CCC(C(=O)N3CCC(N(C)C(C)C)CC3)CC2)cc1,-,-,0,-,0
COc1ccc(OC)c(-c2cc(C(=O)Nc3sc4c(c3C#N)CCC(C)C4)c3ccccc3n2)c1 (configuration not stated),0,0,0,0,0
O=C1C(Cc2ccccc2)Nc2ncnc(N3CCN(c4ccccc4)CC3)c2N1Cc1ccccc1 (configuration not stated),0,0,0,0,0
COc1ccccc1NC(=S)N(CCN1CCCCCC1)Cc1cccs1,0,0,0,-58,0
CCOc1cccc(C(=O)Nc2cc(C)c(O)c(-c3nc4ncccc4o3)c2)c1,-,-,0,-,0
CCN1C(=O)[C@@H]2[C@H](C1=O)[C@@H]1C(=O)Nc3ccccc3C(=O)N1[C@@H]2c1cccc(C)c1,0,0,45,0,0
O=C(COc1cccnc1[N+](=O)[O-])Nc1cccc(S(=O)(=O)N2CCOCC2)c1,0,0,0,0,0
CC(=O)c1ccc(OC2(C)CCN(Cc3ccc4c(c3)OCCO4)C2)cc1 (configuration not stated),-,-,0,-69,-
CC(=O)NCCCS(=O)(=O)O,-,-,0,-,-
O=C(Cn1ncc(Cl)c(Cl)c1=O)N1CCN(Cc2ccccc2)CC1,0,0,0,-63,0
O=C(Nc1ccccc1Cl)c1cc(C2CCCCN2C(=O)c2ccccc2)on1 (configuration not stated),-,-,0,0,-
COc1cc2c(cc1OC)CN(C(=O)CN1C(=O)c3ccc([N+](=O)[O-])cc3C1=O)CC2,0,?,0,0,0
CCOC(=O)c1cnc(-n2nc(C)cc2C)nc1NC,0,18µM,0,?,0
Cc1ccc2c(c1)C(=O)CC1(CCCCCC1)O2,0,0,0,-114.6,0
C#CCOCCOCCOCCNc1nc(N2CCN(C(=O)CCCCCCCCCCNC(=O)[C@H]([C@@H](C)CC)n3cc(CCCCCN)nn3)CC2)nc(N2CCN(C(=O)CCCCCCCCCCNC(=O)[C@H]([C@@H](C)CC)n3cc(CCCCN=C(N)N)nn3)CC2)n1,-,0,-,-,-
O=C(NCCN1CCc2ccccc2C1)Nc1ccc(F)cc1,0,0,0,-77,0
CC1CCc2c(sc(NC(=O)c3cc(-c4ccc(Br)cc4)on3)c2C(N)=O)C1 (configuration not stated),-,-,0,-,0
CCOc1ccc(CNC(=O)C2CCN(C(=O)N3CC(CC)Oc4ccc(C)cc43)CC2)cc1OC (configuration not stated),-,-,0,-,0
Cc1cccnc1C1=NOC(Cc2ccccc2)C(=O)N1CCOc1ccc(F)cc1 (configuration not stated),-,-,0,0,-
O=[N+]([O-])c1cccc(SSc2cccc([N+](=O)[O-])c2)c1,0,-,0,-68.9,0
COc1ccc(C(=O)N2CCC(N3CCN(c4ccccc4)CC3)CC2)cc1OC,0,0,0,?,0
CC1=NN(c2ccc([N+](=O)[O-])cc2)C(=O)/C1=C\N(C)C,0,0,0,-57,0
Cc1ccc(S(=O)(=O)Cn2nnnc2C(C(C)C)N2CCN(Cc3ccco3)CC2)cc1 (configuration not stated),0,0,0,-58.7,0
